Screening results from PubChem.
Pf growth 96h = inhibits malaria parasite growth, 96 h | P. falciparum luciferase reporter growth, 96 h | Potency, µM (titrated, usually from 28.7 µM), for the others: top-dose activity change, negative = inhibition, hits mostly inhibitors | 320,000 tested, 6.9% active | AID 504834; also: potency is read from the fitted curve at half-maximal effect; % is scaled to controls: 0 for no effect and ±100 for the full control effect
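P. falciparum expressing integrated firefly luciferase grown in erythrocytes (2% hematocrit, 0.05% parasitemia final) with compounds for 96 hours at 37 C, 5% CO2. Growth inhibition read as loss of luminescence after adding luciferase detection reagent.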
CHX counter = affects cycloheximide protein synthesis inhibition readout, counter-screen. cell reporter, cycloheximide protein synthesis inhibition counterscreen. max response, %. 300,000 tested, 12% active; in the data active = max response mostly above about 13%, no sharp cut-off; inactive = mostly below about 14%; also: read at 38.3 µM for the half of the compounds with a filed dose; 0% is about no effect
Shiga toxin inh = Shiga toxin inhibition; Vero cells, Shiga toxin protein synthesis inhibition reporter; inhibition, % at 38.7 µM; 290,000 tested, 9.2% active; AID 2315; in the data active = inhibition mostly above about 28%, no sharp cut-off; inactive = mostly below about 43%; also: 0% is about no effect
Pf growth 48h = inhibits P. falciparum growth in the first generation, 48 h | P. falciparum luciferase growth in erythrocytes, 48 h | Potency, µM (highest dose often 28.7 µM), without a hit: at the highest dose activity change, negative = inhibition, actives largely listed as inhibitors | 310,000 tested, 5.9% active; also: potency is read from the fitted curve at half-maximal effect; % is scaled to controls: 0 for no effect and ±100 for the full control effect
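Growth was read as firefly luciferase luminescence after a 48 h, 37 C, 5% CO2 exposure of compounds to reporter-bearing P. falciparum cultures (0.1% parasitemia, 2% hematocrit final) in Albumax-supplemented RPMI 1640.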
The depositor's hits bear a star; ? = inconclusive; . = no result given. The list is not random: actives were taken first. Their share in the collection is about 21%. Unless noted, calls follow the shape of the dose curve; as a rule, active = well fitted inhibition curve with a large enough effect; inconclusive = small, poorly fitted or top-dose-only effect, or another doubt; inactive = no such curve, though single readings can be large or run the other way.

SMILES	Pf growth 96h	CHX counter	Shiga toxin inh	Pf growth 48h
CC(C)CCNC(=O)c1onc(CSc2ccc(F)cc2)c1C(=O)NCCC(C)C	?	.	.	4.1µM*
O=c1c2ccccc2oc2cc(OCc3ccc(F)cc3)cc(O)c12	23%	2	1	12%
Cc1ccccc1NC(=O)Cc1nnc(SCC(=O)NC2CCCC2)n1C	7%	-5	-2	5%
COCCOCCn1c(/C=C/c2ccccc2)nc2ccccc21	-7%	20*	28	0%
CN1CCN(S(=O)(=O)c2ccc(N3CCc4ccccc4C3)nc2)CC1	42%	5	-6	22%
O=c1[nH]c2ccccc2nc1Cc1ccc([N+](=O)[O-])cc1	-5%	-4	-16	9%
CCc1nnc(NC(=O)c2nc(S(=O)(=O)Cc3ccc(C)cc3)ncc2Cl)s1	?	57*	78*	6%
CC1CCN(C(C)C(=O)Nc2cc(S(=O)(=O)N3CCCCC3)ccc2Cl)CC1 (stereo not drawn)	9.3µM*	.	.	12µM*
CC(C)(CN1CCC(Cc2ccccc2)CC1)NS(=O)(=O)c1ccccc1	-2%	6	9	12µM*
COc1ccc(C(=O)NNC(=O)c2cccc(F)c2)cc1	84%	26*	68*	46%
O=C(CSc1nnc(-c2cnccn2)n1Cc1ccco1)c1ccc2ccccc2c1	10µM*	-5	-37	13%
COc1ccc(C(c2c(C)n(C)n(-c3ccccc3)c2=O)c2c(C)n(C)n(-c3ccccc3)c2=O)c(OC)c1OC	10µM*	-3	-5	?
c1ccc(-n2ncc3c(N4CCC5(CC4)OCCO5)ncnc32)cc1	.	19	60	69%
O=C(CNC(=O)c1ccc2c(c1)OCCO2)N/N=C/c1ccc(Cl)cc1	-29%	11	2	5%
CCn1c(CNC(=O)c2ccco2)nnc1SCC(=O)c1ccc(F)cc1	?	-3	11	43%
CCCOc1ccc(-c2csc3ncn(Cc4ccc(C(=O)O)cc4)c(=O)c23)cc1	?	-3	-12	3%
CC(C)(O)CC[C@@H](O)[C@](C)(O)C1CC[C@@]2(O)C3=CC(=O)[C@]4(O)C[C@@H](O)[C@@H](O)C[C@]4(C)C3CC[C@]12C (stereo partly drawn)	11%	.	.	-3%
CN(C)C(=S)c1ccc2ccccc2n1	.	14	-2	?
COc1ccc(C2=CC(c3cccc(C)c3)n3nnnc3N2)cc1 (stereo not drawn)	.	28*	43	.
CCOC(=O)NC(Nc1sc2c(c1C(=O)OC)CCN(C)C2)(C(F)(F)F)C(F)(F)F	6.6µM*	1	13	?
CCSc1nc(-c2ccc(OC)cc2)cc(-c2ccccc2)c1C#N	13µM*	-4	-12	.
COc1ccccc1N1CCN(C2CCN(S(=O)(=O)c3ccc(C)cc3)CC2)CC1	4.1µM*	-1	12	?
Cc1ccccc1C(O)(Cc1ccccc1)C1CN2CCC1CC2 (stereo not drawn)	10µM*	-5	-20	.
CC(C)(CC(=O)O)CC(=O)Nc1ccc(Cl)c(Cl)c1	81%	-2	11	-4%
O=C(COc1ccc(-c2nnco2)cc1)Nc1c(F)cccc1F	16%	.	.	23%
SMILES	Pf growth 96h	CHX counter	Shiga toxin inh	Pf growth 48h
N#Cc1ccc(CN2CCN(C(=O)CCNS(=O)(=O)c3ccc(F)c(Cl)c3)CC2)cc1	?	.	.	-22%
O=C(COc1ccccc1)NCCSCc1ccco1	-13%	12	13	19%
Cn1cccc1/C=C1\CCC/C(=C\c2cccn2C)C1=O	-8%	52*	109*	.
Cc1sc2ncn(CC(=O)NCCCC(=O)N3CCN(Cc4ccc5c(c4)OCO5)CC3)c(=O)c2c1C	?	-3	-15	7%
CCOC(=O)c1c(NC(=O)COC(=O)c2ccc(NC(=O)CC#N)cc2)sc(C(=O)NC)c1C	-26%	.	.	13µM*
NC(=O)c1nc(-c2ccco2)nc2c1[nH]c(=O)n2-c1ccc(Cl)c(Cl)c1	22%	-3	-6	38%
CCOC(=O)/C(C#N)=C/c1cc2ccccc2nc1N1CCOCC1	19%	-3	-12	-8%
O=C(NO)c1ccc(OC(F)F)cc1	?	-3	-13	10µM*
CCc1nnc(NC(=O)CCC(=O)Nc2ccc(C)cc2)s1	?	-1	-2	?
CC(CNC(=O)CCC(=O)N1CCOc2ccc(Cl)cc21)c1ccccc1 (stereo not drawn)	13µM*	-2	4	?
